Data on 13 compounds can be found in PubChem BioAssay (NCATS).

Experiment [1] has as its target Peroxisome proliferator-activated receptor delta (Homo sapiens) (UniProt Q03181). Nature of the experiment: qHTS assay for small molecule agonists of peroxisome proliferator-activated receptor delta signaling (AID 588534; calls by dose curve;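 further: 0% = DMSO basal wells and 100% = positive control agonist at 10 µM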). A digest of the protocol: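 Fluorescence from CCF4 substrate cleavage by beta-lactamase reporter, read 2 hrs at RT, measured agonist activity. Compounds were tested with 18 hrs exposure at 37 C. Concentration-response data fitted to Hill equation.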

In experiment [2] the target is Peroxisome proliferator-activated receptor gamma (Homo sapiens) (UniProt P37231). Nature of the experiment: qHTS assay for small molecule agonists of peroxisome proliferator-activated receptor gamma signaling (AID 588536; active means well fitted curve in the direction sought with a large enough effect in the signal ratio, with a control signal flat, not every such curve was filed as active; the % refers to the signal ratio;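 further: 0% = DMSO basal wells and 100% = rosiglitazone at 2 µM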). A digest of the protocol: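 GeneBLAzer PPAR-gamma-UAS-bla HEK293 cells in 1% charcoal/dextran-treated FBS medium were treated 16 h at 37 C with compounds. Beta-lactamase activity was read by CCF4 ratio (460/530 nm). Response was normalized to 2 uM rosiglitazone (100%) and DMSO, then Hill-fitted for EC50 and efficacy.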
Chain of Peroxisome proliferator-activated receptor gamma (Homo sapiens) (P37231 whole entry, looked up): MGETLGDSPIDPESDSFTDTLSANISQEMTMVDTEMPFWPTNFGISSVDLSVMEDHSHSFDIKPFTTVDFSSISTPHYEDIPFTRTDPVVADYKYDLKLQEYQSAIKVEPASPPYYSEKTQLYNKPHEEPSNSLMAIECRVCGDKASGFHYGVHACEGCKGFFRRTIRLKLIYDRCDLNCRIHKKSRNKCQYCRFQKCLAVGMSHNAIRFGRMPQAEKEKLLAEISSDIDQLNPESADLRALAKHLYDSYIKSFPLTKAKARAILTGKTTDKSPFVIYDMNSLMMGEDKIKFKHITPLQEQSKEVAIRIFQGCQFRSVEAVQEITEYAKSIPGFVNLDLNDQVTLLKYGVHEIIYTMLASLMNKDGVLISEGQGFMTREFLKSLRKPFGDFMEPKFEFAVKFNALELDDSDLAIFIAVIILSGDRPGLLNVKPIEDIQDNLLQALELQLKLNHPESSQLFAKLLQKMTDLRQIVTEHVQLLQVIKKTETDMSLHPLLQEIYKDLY
Background: In qHTS, concentration-response curves come from the screen itself.

For experiment [3] the target is unchanged. Nature of the experiment: qHTS assay for small molecule antagonists of peroxisome proliferator-activated receptor gamma signaling (AID 588537; active means well fitted inhibition curve with a large enough effect in the signal ratio, with a control signal flat, not every such curve was filed as active; the % refers to the signal ratio;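 further: reporter cells co-stimulated with 50 nM rosiglitazone agonist during compound treatment; % of control where 0% means no effect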). A digest of the protocol: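 We seeded GeneBLAzer HEK293 reporter cells at 3000 per well, allowed 6-6.5 h attachment at 37 C, then co-treated with test compound titrations and 50 nM rosiglitazone overnight (16 h). Inhibition was quantified from 460/530 nm emission ratios.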

Experiment [4] addresses Vitamin D3 receptor (Homo sapiens) (UniProt P11473). Nature of the experiment: qHTS assay for small molecule agonists of vitamin D receptor signaling (AID 588543; calls by dose curve;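 further: 0% = DMSO basal and 100% = reference agonist control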). The method, boiled down:
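Agonist-mode beta-lactamase reporter: HEK293T VDR-UAS-bla cells in charcoal-stripped 2% FBS, compound series 16 h 37 C, CCF4 2 h RT. EC50 from Hill fit, scaled against DMSO and 50 nM calcitriol control.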

A short description of experiment [5]: qHTS assay for small molecule antagonists of retinoid X receptor alpha signaling (AID 588546; active means well fitted inhibition curve with a large enough effect in the signal ratio, with a control signal flat, not every such curve was filed as active; the % refers to the signal ratio;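 further: cells stimulated with 9-cis-retinoic acid as agonist; on the % scale 0 is the no-effect control and ±100 the full control effect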). The following applies: HEK293T RXRa-UAS-bla, beta-lactamase ratio, antagonist mode; measured here: W530 green channel, cytotoxicity proxy. The method, boiled down:
(§1)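 Beta-lactamase reporter inhibition, read as CCF4 fluorescence ratio (ex 405, em 460/530 nm) after 2 h at RT. HEK293T UAS-bla cells, 2500/well, were stimulated with 9-cis-RA at 500 or 100 nM final alongside test compound for 18 h at 37 C.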

The target in experiment [6] is Retinoic acid receptor RXR-alpha (Homo sapiens) (UniProt P19793). The description is as above. The following applies: HEK293T RXRa-UAS-bla, beta-lactamase ratio, antagonist mode. A digest of the protocol: as §1
Chain of Retinoic acid receptor RXR-alpha (Homo sapiens) (P19793 whole entry, looked up): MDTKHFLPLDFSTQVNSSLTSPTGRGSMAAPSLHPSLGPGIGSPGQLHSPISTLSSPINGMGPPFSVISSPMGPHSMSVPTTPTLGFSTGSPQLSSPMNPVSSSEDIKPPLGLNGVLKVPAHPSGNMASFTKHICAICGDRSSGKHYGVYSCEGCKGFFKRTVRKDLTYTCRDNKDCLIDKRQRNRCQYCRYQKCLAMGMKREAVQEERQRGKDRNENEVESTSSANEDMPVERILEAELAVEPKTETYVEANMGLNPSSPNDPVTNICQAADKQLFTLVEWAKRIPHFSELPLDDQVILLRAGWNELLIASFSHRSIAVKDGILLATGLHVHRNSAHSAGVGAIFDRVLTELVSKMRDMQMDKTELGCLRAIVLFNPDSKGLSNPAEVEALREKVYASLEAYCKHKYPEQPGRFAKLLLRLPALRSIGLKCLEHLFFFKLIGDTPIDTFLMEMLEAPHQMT
Experiment [7] is described as follows: qHTS assay for environmental chemicals that activate the Aryl hydrocarbon Receptor (AhR) signaling pathway (AID 651777). Further: nearly all actives have a fitted effect of over 15% in size. Further: potency means the concentration at half of the fitted maximal effect. On activation: % of control where 0% means no effect. The following applies: 1A2-DRE human hepatoma cells, luciferase, 24 h; activation: stronger effect = higher value. The method, boiled down: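 AhR activation is scored as a rise in luciferase from a stable DRE–CYP1A2 promoter construct in human hepatoma cells. Treatment lasts 24 hr at 37 C; detection uses One-Glo after 30 min at room temperature.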

Experiment [8] has as its target Peroxisome proliferator-activated receptor alpha (Homo sapiens) (UniProt Q07869). Nature of the experiment: qHTS assay for small molecule agonists of the peroxisome proliferator-activated receptor alpha (PPARalpha) signaling pathway (AID 651778). Further: % of control where 0% means no effect. The following applies: PathHunter PPARalpha complementation, chemiluminescence, 6 h; max response: stronger effect = higher value. A digest of the protocol: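 Cells plated at 2,000/well and held overnight at 37 C, 5% CO2, then compound added by pin tool for 6 hr; after PathHunter detection reagent and 60 min at room temperature, chemiluminescence from enzyme complementation was read.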

Experiment [9] can be described thus: qHTS assay for small molecule agonists of the antioxidant response element (ARE) signaling pathway measured by Nrf2-dependant transcriptional activity (AID 720636; active means well fitted curve in the direction sought with a large enough effect in the repeat runs; an effect the other way counts as inactive or inconclusive;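 further: HepG2 cells with an ARE-driven luciferase reporter; % of control where 0% means no effect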). The method, boiled down:
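First, ARE-luc HepG2 cells attached for 6 hr at 37 C in 1% dialyzed FBS medium. Next, compound or DMSO was added and incubated 16 hr. Finally, ONE-Glo reagent was added and luminescence measured after 30 min.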

A short description of experiment [10]: qHTS assay for small molecule agonists of the antioxidant response element (ARE) signaling pathway measured by Nrf2-dependant transcriptional activity - cell viability counter screen (AID 720653; active means well fitted curve in the direction sought with a large enough effect in the repeat runs; an effect the other way counts as inactive or inconclusive; further: on the % scale 0 is the no-effect control and ±100 the full control effect). To be noted: ARE-bla HepG2 viability, CellTiter-Glo ATP luminescence, 16 h; max response: stronger effect = lower value. A digest of the protocol:
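ARE-bla HepG2 cells (2,000/well) rested 5 hrs at 37C/5% CO2, then exposed to compounds in DMSO for 16 hrs. Viability was read in the same wells as intracellular ATP by luminescence, 30 min at room temperature after reagent addition.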

The target of experiment [11] is Nuclear receptor ROR-gamma (Homo sapiens) (UniProt P51449). Nature of the experiment: qHTS assay for small molecule antagonists of the retinoid-related orphan receptor gamma (ROR-gamma) signaling pathway (AID 651802).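 Further: CHO cells with doxycycline-induced ROR-gamma expression; luciferase reporter luminescence driven by ROR response element; series mostly up to about 92 µM; on the % scale 0 is the no-effect control and ±100 the full control effect; nearly all actives have a fitted effect of over 60% in size.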 A digest of the protocol: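 CHO, TET-inducible ROR + RORE-LUC reporter, 1536-well qHTS. Compound pinned, doxycycline added, 16hr 37C/5% CO2. ONE-Glo, 30 min RT, luminescence; signal drop scored as antagonism.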
Chain of Nuclear receptor ROR-gamma (Homo sapiens) (P51449 whole entry, looked up): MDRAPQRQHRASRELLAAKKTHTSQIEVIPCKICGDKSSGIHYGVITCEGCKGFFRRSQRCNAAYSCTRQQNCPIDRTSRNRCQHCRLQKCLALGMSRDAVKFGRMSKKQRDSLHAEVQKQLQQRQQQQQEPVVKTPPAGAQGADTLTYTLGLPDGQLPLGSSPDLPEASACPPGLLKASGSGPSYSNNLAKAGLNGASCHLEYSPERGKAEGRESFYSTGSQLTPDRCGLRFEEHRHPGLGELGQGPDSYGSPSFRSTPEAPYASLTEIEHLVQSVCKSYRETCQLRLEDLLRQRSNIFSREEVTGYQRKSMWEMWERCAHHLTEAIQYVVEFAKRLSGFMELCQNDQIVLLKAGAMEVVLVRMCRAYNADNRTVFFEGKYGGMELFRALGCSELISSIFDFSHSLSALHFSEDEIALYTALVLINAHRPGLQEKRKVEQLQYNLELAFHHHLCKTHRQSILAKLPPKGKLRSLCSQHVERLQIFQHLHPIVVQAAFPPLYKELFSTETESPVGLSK

Experiment [12] is described as follows: MultiTox-Fluor Cytotoxicity Assay - LYMP1-002 - Dead Cells (AID 960). Further: potency means the concentration at half of the fitted maximal effect; nearly all actives have a fitted effect of over 60% in size. The method, boiled down:
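LYMP1-002 cells 2500/well; 5 hr 37 C pre-incubation; compound 16 hr 37 C; MultiTox-Fluor reagent 60 min RT; dead-cell fluor Ex/Em 485/520. Norm. to DMSO (0%) vs 15 uM tetraoctylammonium bromide (100%); Hill AC50.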

Experiment [13] is described as follows: qHTS assay for small molecule agonists of retinoid X receptor alpha signaling (AID 588544; calls by dose curve;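 on activation: 0% = DMSO basal wells and 100% = reference agonist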). The following applies: HEK293T RXRa-UAS-bla, beta-lactamase reporter, 18 h; 530 nm emission.
The target of experiment [14] is Retinoic acid receptor RXR-alpha (Homo sapiens) (UniProt P19793). The experiment is described as above.
Experiment [15] is described as follows: qHTS assay for cell viability of the p53RE-bla HCT-116 cell line (AID 743292). Further: on the % scale 0 is the no-effect control and ±100 the full control effect; nearly all actives have a fitted effect of over 55% in size. The method, boiled down:
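Quantitative high-throughput format: compounds in DMSO were pinned onto p53RE-bla HCT-116 cells (4,000/well) and incubated 16 h at 37 C. Total intracellular ATP, read by CellTiter-Glo luminescence, reflects viable cell number.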

Experiment [16] in a line: qHTS assay for small molecule activators of the human pregnane X receptor (PXR) signaling pathway (AID 720659; call rule not given here; further: 0% is about no effect).
Experiment [17] can be described thus: qHTS for Inhibitors of the vitamin D receptor (VDR): Hit Validation using a Texas Red Assay (AID 602201). Further: on the % scale 0 is the no-effect control and ±100 the full control effect. A digest of the protocol:
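Fluorescence polarization (Ex 595/Em 615 nm) of Texas Red (7 nM) with 1.5 uM VDR-LBD and LG19078 (final concentrations). Compounds were incubated for 2 hours at room temperature.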

The target in experiment [18] is Vitamin D3 receptor (Homo sapiens) (UniProt P11473). Nature of the experiment: qHTS for Inhibitors of the vitamin D receptor (VDR): Hit Validation in Primary Screen (AID 602199). Further: potency means the concentration at half of the fitted maximal effect. To be noted: VDR-coactivator inhibition assay, qHTS confirmation. A digest of the protocol:
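Fluorescence polarization assay of VDR binding to Alexa 647-labelled SRC2-3 coactivator peptide: 800nM VDR with 5uM LG19078 agonist, compounds, 2 h at room temperature, read Ex 620 nm/Em 688 nm.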

Experiment [19] has the same target. Nature of the experiment: qHTS for Inhibitors of the vitamin D receptor (VDR): Hit Validation using a Beta-Lactamase Assay (AID 602202). Further: on the % scale 0 is the no-effect control and ±100 the full control effect. A digest of the protocol:
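Stably transfected HEK293 cells express a VDR–GAL4 DNA-binding-domain fusion driving a UAS beta-lactamase reporter, stimulated by agonist LG190178. Compounds were added 4 h after plating and incubated 18 h. A FRET beta-lactam substrate was then added for 2 h and cleaved substrate emission read at 447 nm.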

A short description of experiment [20]: qHTS for Inhibitors of the vitamin D receptor (VDR): Hit Validation using a Cytotoxicity Assay (AID 602204).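 Further: plate controls were DMSO for no effect and high-concentration cycloheximide for full effect; nearly all actives have a fitted effect of over 75% in size.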 The method, boiled down: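 First, 20,000 cells are dispensed per well. Next comes a 4 h incubation, then compound addition and an 18 h incubation. Finally, ATP-based luminescent reagent is added and plates are read after 30 min.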
Experiment [21] concerns the target Bifunctional 3'-5' exonuclease/ATP-dependent helicase WRN (Homo sapiens) (UniProt Q14191). Briefly: qHTS for Inhibitors of WRN Helicase: Confirmatory Assay for Cherry-picked Compounds. (AID 720497). Further: series mostly up to about 57 µM; nearly all actives have a fitted effect of over 65% in size. A digest of the protocol: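 Kinetic fluorescence helicase read-out (525 nm excitation, 598 nm emission) on a forked duplex substrate at 100 nM with 2 mM ATP. Enzyme: 20 nM WRN, exposed to compound for 15 min at room temperature. Responses normalized to buffer-only and positive-control wells.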

A short description of experiment [22]: qHTS for Inhibitors of WRN Helicase: Thiazole Orange DNA Binding Counterscreen (AID 720499).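 Further: drop in dye fluorescence marks compound binding to DNA; on the % scale 0 is the no-effect control and ±100 the full control effect; nearly all actives have a fitted effect of over 60% in size.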 The method, boiled down: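 Readout: ThO fluorescence, ex 480 nm/em 530 nm. Mix: 50 nM unlabeled DNA, 100 nM ThO. Compounds pintooled in, 15 min RT before reading.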
The target of experiment [23] is RecQ-like DNA helicase BLM (Homo sapiens) (UniProt P54132). Nature of the experiment: qHTS for Inhibitors of WRN Helicase: BLM Helicase Counterscreen for WRN Inhibitors (AID 720503).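 Further: plate controls were DMSO vehicle for no effect and enzyme-free control wells for full effect; nearly all actives have a fitted effect of over 60% in size.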 The method, boiled down:
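BLM at 1 nM was preincubated with compound for 15 min at room temperature in 25 mM Tris-HCl pH 8.0, 50 mM NaCl, 2 mM MgCl2, 1 mM DTT and 0.01% Tween-20. Unwinding was started with 100 nM DNA and 2 mM ATP (final). Fluorescence (ex 525/em 598 nm) was read twice, 15 min apart, and normalized to enzyme-free and DMSO controls.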

Experiment [24] concerns the target Cytochrome P450 3A4 (Homo sapiens) (UniProt P08684). Nature of the experiment: qHTS Assay for Activators of Cytochrome P450 3A4 (AID 885). Further: nearly all actives have a fitted effect of over 65% in size. The method, boiled down: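 Human CYP3A4 (20 nM) with Luciferin-PPXE at 25 uM (its KM) in 200 mM KPO4; 10 min compound preincubation, then NADPH regeneration and 60 min reaction at RT. Luciferin read by luminescence; normalized to 57 uM ketoconazole full inhibition.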

Experiment [25] addresses Thyroid hormone receptor beta (Homo sapiens) (UniProt P10828). Nature of the experiment: qHTS assay for small molecule agonists of thyroid hormone receptor beta signaling (AID 588545; calls by dose curve). A digest of the protocol: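 HEK 293 TR-UAS-bla; agonist mode; 18 hrs, 37 C; CCF4, ex 405/em 460 and 530 nm; norm. T3 10 nM = 100%, DMSO = 0%; Hill fit → EC50, efficacy.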

Records with an inconclusive call do not appear. This is one part of the list. The source made the active and inactive calls. Unless noted, the call rests on the fitted dose curve; in most records, active means well fitted curve in the direction sought with a large enough effect; inconclusive means small, poorly fitted or top-dose-only effect, or another doubt; inactive means no such curve, though single readings can be large; an effect the other way counts as inactive or inconclusive.

Chain of Peroxisome proliferator-activated receptor delta (Homo sapiens) (Q03181 whole entry, looked up): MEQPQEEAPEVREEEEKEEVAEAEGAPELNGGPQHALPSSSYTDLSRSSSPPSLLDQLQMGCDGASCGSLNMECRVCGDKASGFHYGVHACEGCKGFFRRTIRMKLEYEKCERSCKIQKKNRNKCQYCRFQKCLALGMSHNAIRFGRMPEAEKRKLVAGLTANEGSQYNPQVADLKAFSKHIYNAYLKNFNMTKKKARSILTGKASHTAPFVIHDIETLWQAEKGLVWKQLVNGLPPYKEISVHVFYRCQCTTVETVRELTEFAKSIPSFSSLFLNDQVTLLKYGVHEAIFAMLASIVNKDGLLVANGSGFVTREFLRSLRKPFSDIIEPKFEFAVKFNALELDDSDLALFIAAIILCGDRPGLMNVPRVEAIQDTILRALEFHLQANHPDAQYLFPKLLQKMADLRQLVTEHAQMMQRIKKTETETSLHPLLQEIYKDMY
Chain of Vitamin D3 receptor (Homo sapiens) (P11473 whole entry, looked up): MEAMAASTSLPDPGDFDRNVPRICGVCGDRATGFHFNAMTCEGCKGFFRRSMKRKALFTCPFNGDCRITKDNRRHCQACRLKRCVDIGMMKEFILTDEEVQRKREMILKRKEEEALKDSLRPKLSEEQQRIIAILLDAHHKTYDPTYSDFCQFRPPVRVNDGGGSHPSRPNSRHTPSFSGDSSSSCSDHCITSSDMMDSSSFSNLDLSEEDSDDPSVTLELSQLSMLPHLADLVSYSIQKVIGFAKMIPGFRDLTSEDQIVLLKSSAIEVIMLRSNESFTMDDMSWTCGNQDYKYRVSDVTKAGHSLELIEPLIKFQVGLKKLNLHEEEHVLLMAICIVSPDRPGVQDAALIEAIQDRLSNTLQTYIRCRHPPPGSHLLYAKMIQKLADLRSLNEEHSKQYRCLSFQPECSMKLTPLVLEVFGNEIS
Chain of Peroxisome proliferator-activated receptor alpha (Homo sapiens) (Q07869 whole entry, looked up): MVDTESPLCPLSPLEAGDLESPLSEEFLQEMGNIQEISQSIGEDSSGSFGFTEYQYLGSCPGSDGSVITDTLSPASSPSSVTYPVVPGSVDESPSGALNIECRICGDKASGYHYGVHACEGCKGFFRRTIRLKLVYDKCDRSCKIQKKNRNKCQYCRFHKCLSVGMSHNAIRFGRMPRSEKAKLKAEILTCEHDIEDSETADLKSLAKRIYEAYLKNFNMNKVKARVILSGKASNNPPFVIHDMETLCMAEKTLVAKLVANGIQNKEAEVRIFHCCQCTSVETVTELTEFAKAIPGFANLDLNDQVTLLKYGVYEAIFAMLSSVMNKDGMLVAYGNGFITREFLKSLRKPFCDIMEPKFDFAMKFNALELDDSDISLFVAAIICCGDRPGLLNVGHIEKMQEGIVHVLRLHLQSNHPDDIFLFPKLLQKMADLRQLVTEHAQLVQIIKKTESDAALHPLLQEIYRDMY
Chain of Cytochrome P450 3A4 (Homo sapiens) (P08684 whole entry, looked up): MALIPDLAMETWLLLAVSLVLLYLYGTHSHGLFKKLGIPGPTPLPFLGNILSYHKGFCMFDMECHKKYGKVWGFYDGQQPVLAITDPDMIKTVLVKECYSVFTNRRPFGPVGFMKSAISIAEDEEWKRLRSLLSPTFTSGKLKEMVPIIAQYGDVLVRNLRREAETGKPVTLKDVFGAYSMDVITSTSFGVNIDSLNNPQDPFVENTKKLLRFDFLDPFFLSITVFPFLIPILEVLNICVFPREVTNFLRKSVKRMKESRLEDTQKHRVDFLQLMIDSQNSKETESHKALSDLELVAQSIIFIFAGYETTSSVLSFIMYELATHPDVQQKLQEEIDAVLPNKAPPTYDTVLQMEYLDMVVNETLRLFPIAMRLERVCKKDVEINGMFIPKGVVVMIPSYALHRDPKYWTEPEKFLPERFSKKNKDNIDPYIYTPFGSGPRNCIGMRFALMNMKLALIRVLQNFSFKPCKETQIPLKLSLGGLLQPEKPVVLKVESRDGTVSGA
Chain of Thyroid hormone receptor beta (Homo sapiens) (P10828 whole entry, looked up): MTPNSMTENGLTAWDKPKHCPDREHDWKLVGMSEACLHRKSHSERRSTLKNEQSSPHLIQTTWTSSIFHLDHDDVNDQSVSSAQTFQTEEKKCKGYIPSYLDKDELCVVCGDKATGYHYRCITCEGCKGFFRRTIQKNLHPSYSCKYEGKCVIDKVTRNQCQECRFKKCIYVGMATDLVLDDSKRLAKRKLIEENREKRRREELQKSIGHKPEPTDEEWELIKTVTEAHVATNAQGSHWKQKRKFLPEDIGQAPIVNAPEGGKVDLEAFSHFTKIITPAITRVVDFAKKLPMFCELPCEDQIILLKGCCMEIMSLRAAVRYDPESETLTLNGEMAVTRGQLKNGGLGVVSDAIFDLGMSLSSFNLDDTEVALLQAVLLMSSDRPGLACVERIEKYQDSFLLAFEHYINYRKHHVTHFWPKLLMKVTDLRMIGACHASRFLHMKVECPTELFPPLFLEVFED

For the compound `CCOP(=O)(SC(C)CC)N1CCSC1=O` (stereo unspecified), the outcome in [1] and in experiment [4] was inactive. Further, the Potency result in experiment [2], in [3] and in [9] was “inactive” in each case. Also, the max response was -8.5% in experiment [5], 14.8% (inactive) in [6], 1.22% (inactive) in [8] and 14.1% (inactive) in experiment [10]. Further, the activation in [7] was -0.193% (inactive).
Consider `C=C(C)C(=O)OCCOC(=O)C(=C)C`, for which the result in experiment [1] was inactive.
Still for that read-out and setting: in the case of `Cc1c(N)cccc1[N+](=O)[O-]` it was “inactive”.
Turning to `c1c[nH]cn1`, the result in experiment [1] was inactive. The Potency result in experiment [11] is “inactive”.
Turning to `O=NO`, the result in experiment [1] was inactive. The Potency entry in experiment [11] was “inactive”.
As for `COc1ccc(N=[N+]([O-])c2ccc(OC)cc2)cc1`, in [12], the Potency is 25.1 µM (active). In addition, in [1], the compound was classed as inactive.
Regarding `O=C(Nc1ccccc1)c1ccccc1O`, the compound was classed as inactive in experiment [1]. The Potency in [7] was 44.7 µM (active).
On to `N#CC(Br)(Br)C(N)=O`, for which the result in experiment [4] and in [16] was inactive. Also, the max response is 6.67% in experiment [13] and -5.1% (inactive) in experiment [8]. For the same compound, the Potency entry in [14], in experiment [9] and in experiment [15] was “inactive” throughout. In [7], the activation is -0.328% (inactive).
Take `CN1C(=O)NC(=O)/C(=C\C=C\c2ccccc2[N+](=O)[O-])C1=O`: in experiment [17], the Potency result is “inactive”.
Consider `O=C1OC(=O)c2c(Br)c(Br)c(Br)c(Br)c21`, for which the result in experiment [1] was inactive. Also, the Potency result in experiment [11] was “inactive”.
For the compound `O=C(O)CCn1cc(C=C2C(=O)NC(=S)NC2=O)c(-c2cccc(Br)c2)n1`, the Potency in [18] is 6.7 µM (active). For the same compound, the Potency result in experiment [17] is “inactive”. Further, the result in experiment [19], in experiment [20], in experiment [21], in experiment [22] and in [23] was inactive.
`COc1ccc(C)cc1N`: the Potency result in [24] was “inactive”. In addition, in [1], the compound was classed as inactive.
For `CCOC(=O)[C@H](C)Oc1ccc(Oc2nc3ccc(Cl)cc3o2)cc1`, the Potency result in [25] was “inactive”.
